Bioassay records deposited in PubChem by National Center for Advancing Translational Sciences (NCATS).
D3 ag – activates the human D3 dopamine receptor. P35462. D3R DiscoveRx beta-arrestin cells, luminescence, 90 min. max activation, %. 410,000 compounds, 0.58% hits. AID 652048; in the data active = max activation above about 30%; also: 0% is about no effect
Target sequence (P35462 whole entry, looked up): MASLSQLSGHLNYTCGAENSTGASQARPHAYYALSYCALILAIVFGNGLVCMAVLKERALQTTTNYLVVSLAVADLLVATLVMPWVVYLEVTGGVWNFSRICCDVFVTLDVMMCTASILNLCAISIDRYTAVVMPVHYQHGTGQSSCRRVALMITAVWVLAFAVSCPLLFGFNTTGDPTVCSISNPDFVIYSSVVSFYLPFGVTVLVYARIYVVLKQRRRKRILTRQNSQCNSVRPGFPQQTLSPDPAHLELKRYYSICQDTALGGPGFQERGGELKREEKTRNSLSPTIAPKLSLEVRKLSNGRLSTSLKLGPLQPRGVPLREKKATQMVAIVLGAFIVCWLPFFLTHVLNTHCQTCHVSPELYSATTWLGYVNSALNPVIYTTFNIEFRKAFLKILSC
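Agonist-mode cell screen: cells plated at 1500/well and incubated overnight at 37 °C, then exposed to library compounds for 90 min at 37 °C. Detection reagent was added for 30–60 min at room temperature, and luminescence was read.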
S2 tox – viability counter-screen for ATXN expression inhibitors; S2 cells (HEK-293 line with an ATXN2-luciferase reporter) viability, CellTiter-Fluor protease fluorescence, 24 h; Potency, µM (titrated, usually from 56.7 µM), actives largely listed as cytotoxic; 400,000 compounds, 0.49% hits; also: potency is read from the fitted curve at half-maximal effect; nearly all actives have a fitted effect of over 40% in size
TGFb inhibitor – inhibitors of TGF-b signaling. Potency, µM (series often up to 46.1 µM), for inactives: at the highest dose activity, negative = inhibition, actives largely listed as inhibitors. 410,000 compounds, 1.2% hits. HepG2 CAGA-GFP TGF-b/SMAD3 reporter, GFP fluorescence, 18 h; TGF-beta stimulated, 500 pg/mL final. AID 588855; also: potency is read from the fitted curve at half-maximal effect; % is scaled to controls: 0 for no effect and ±100 for the full control effect; nearly all actives have a fitted effect of over 65% in size
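Cell-based qHTS in HEPG2 carrying a CAGA-GFP Smad reporter; compounds added before 500 pg/mL final TGF-beta, 18 h incubation at 37 degrees C, GFP fluorescence quantified per cell by imaging cytometry.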
HepG2 viability – HepG2 cytotoxicity, counter-screen for TGF-b inhibitors | 410,000 compounds, 0.76% hits | AID 588856 | HepG2 CAGA-GFP viability, ATP luminescence, 18 h | Potency, µM (doses to about 46.1 µM), without a hit: top-dose activity change, negative = cytotoxicity, actives largely listed as cytotoxic; also: potency is read from the fitted curve at half-maximal effect
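HepG2 CAGA-GFP cells (1000/well, DMEM with 1% FBS) received compound, then TGF-beta at 500 pg/mL final, and were incubated 18 hours at 37 degrees C. Viability was read by CellTiter-Glo luminescence. Media-only wells were set as complete cell-killing and DMSO as no toxicity.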
ATXN2 expr inh – reduces ATXN2 reporter expression in HEK-293 cells; HEK-293 ATXN2-luciferase reporter, luminescence, 24 h; 360,000 compounds, 0.72% hits; Potency, µM (highest dose often 57 µM), for the others: top-dose activity change, negative = inhibition, most hits filed as inhibitors; AID 1745845; also: potency is read from the fitted curve at half-maximal effect; % is scaled to controls: 0 for no effect and ±100 for the full control effect; nearly all actives have a fitted effect of over 55% in size
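qHTS (up to 57 uM final) was run with 24 h compound exposure of reporter cells at 37 °C. Each well was multiplexed: SteadyGlo luminescence measured ATXN2-luciferase expression after a fluorogenic Gly-Phe-AFC viability readout (25 uM final).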
DRD3 antagonist – antagonists of human D3 dopamine receptor | D3R cells, DiscoveRx beta-arrestin luminescence, antagonist mode; stronger effect = lower value | P35462 | 360,000 compounds, 2.5% hits | AID 652054 | max response, negative = inhibition, %; in the data active = max response below about -50%; inconclusive = no clear call, values can overlap the other calls; also: % is scaled to controls: 0 for no effect and ±100 for the full control effect
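Cells expressing the human receptor were seeded at 1500 cells/well, incubated overnight at 37 degrees C in 5% CO2, then exposed to library compounds with dopamine controls for 90 minutes at 37 degrees C before luminescent detection.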
An asterisk follows results filed as active. The list is not random: actives were taken first. Their share in the collection is about 4.7%. Unless noted, calls follow the shape of the dose curve; as a rule, active = well fitted curve in the direction sought with a large enough effect; inconclusive = small, poorly fitted or top-dose-only effect, or another doubt; inactive = no such curve, though single readings can be large; an effect the other way counts as inactive or inconclusive.

For CCN(CC)c1ccc(NC(=O)Cn2c3ncccc3c(=O)n2-c2ccccc2)c(C)c1 the results were D3 ag 1, TGFb inhibitor 5% and HepG2 viability 7%.
Screening N#C/C(=N\Nc1cccc([N+](=O)[O-])c1)C(=O)c1ccc(Br)cc1 returned D3 ag -4, S2 tox inconclusive, TGFb inhibitor 6.3µM*, HepG2 viability -39%, ATXN2 expr inh 9.5µM* and DRD3 antagonist inconclusive.
For COC(=O)c1[nH]c2cc(OC)ccc2c1NC(=O)CCN1CCCC(C)(C)C1 the results were D3 ag -63, S2 tox inactive, TGFb inhibitor -5%, HepG2 viability -12%, ATXN2 expr inh -7% and DRD3 antagonist -56*.
Screening O=Cc1cc2c3c(c1)CCCN3CCC2 returned TGFb inhibitor -22% and HepG2 viability -31%.
For CN(c1ccc(F)cc1)S(=O)(=O)N1CCCC(C(=O)NCc2cccc(Br)c2)C1 (stereo unspecified) the results were D3 ag 0, TGFb inhibitor 8.9µM* and HepG2 viability -54%.
CCOC(=O)c1c(-c2ccccc2)oc2ccc(OCC)cc12 was read as D3 ag 14, S2 tox inactive, TGFb inhibitor -3%, HepG2 viability -18%, ATXN2 expr inh -5% and DRD3 antagonist 17.
Screening COc1cc(C2CC(=O)Oc3c(C(CCN4CCOCC4)c4ccc(N(C)C)cc4)c(OC)cc(OC)c32)cc(OC)c1OC (stereo unspecified) returned D3 ag -20, S2 tox inactive, TGFb inhibitor -13%, HepG2 viability 0%, ATXN2 expr inh 5% and DRD3 antagonist 0.
For O=C(N/N=C/c1ccc(O)cc1O)c1ccc(NC(=O)C2CCCCC2)cc1 the results were D3 ag -1, S2 tox inconclusive, TGFb inhibitor inconclusive, HepG2 viability -100%, ATXN2 expr inh 5.6µM* and DRD3 antagonist 5.
Screening COCCNc1nc(NCCOC)c2sc(-c3ccccc3)cc2n1 returned D3 ag -12, S2 tox inactive, TGFb inhibitor -2%, HepG2 viability -29%, ATXN2 expr inh -17% and DRD3 antagonist -21.
`CC1CC(C)CN(CCCNS(=O)(=O)c2cc(Br)cc3c2N(C(=O)C2CC2)CC3)C1` (stereo unspecified) gave D3 ag -11, S2 tox inactive, TGFb inhibitor 11%, HepG2 viability 4µM*, ATXN2 expr inh -16% and DRD3 antagonist -1.
`CCCCc1ccc(NC(=O)Cn2nnc3sc4c(c3c2=O)CCC(C)C4)cc1` (stereo unspecified) gave D3 ag 0, S2 tox inactive, TGFb inhibitor -9%, HepG2 viability -12% and ATXN2 expr inh 6%.
`COc1cc(Cl)c(CN2CCOc3ccc(CN4CCCCC4CO)cc3C2)cc1OC` (stereo unspecified) gave S2 tox inactive.
Screening CCN1C(=NCc2ccc(OC)cc2)N[C@@H](c2ccccc2)C(C(=O)OC)=C1C returned D3 ag 41*, S2 tox inactive, TGFb inhibitor inconclusive, HepG2 viability -19%, ATXN2 expr inh -5% and DRD3 antagonist 22.
Screening Fc1cccc(NC(=S)NCCc2ccccc2)c1 returned D3 ag 5, S2 tox inactive, TGFb inhibitor -25%, HepG2 viability -24%, ATXN2 expr inh 7% and DRD3 antagonist 11.
NC(=O)c1c(NC(NC(=O)c2ccco2)C(=O)c2ccc(Cl)cc2)sc2c1CCCC2 (stereo unspecified) was read as D3 ag -3, S2 tox inactive, TGFb inhibitor 16µM*, HepG2 viability -41%, ATXN2 expr inh 4% and DRD3 antagonist -7.
For CCCCNC(=O)COC(=O)c1c2c(nc3ccccc13)CCC2 the results were D3 ag -5, S2 tox inactive, TGFb inhibitor -16%, HepG2 viability -32%, ATXN2 expr inh 4% and DRD3 antagonist 26.
CC[C@H](CO)Nc1nc(Nc2cccc(Cl)c2)c2ncn(C(C)C)c2n1 was read as D3 ag 4, S2 tox 16µM*, TGFb inhibitor 20µM*, HepG2 viability -50%, ATXN2 expr inh inconclusive and DRD3 antagonist -6.
Screening CCOC(=O)CN(C)C(=O)c1cnn(-c2ncc3c(n2)-c2ccccc2CCC3)c1C returned S2 tox inactive.
For Cn1c(=O)c([N+](=O)[O-])c(-n2ccnc2)c2ccccc21 the results were D3 ag -22, TGFb inhibitor inconclusive, HepG2 viability -58%, ATXN2 expr inh inconclusive and DRD3 antagonist -51*.
COc1ccc(CCN(Cc2ccccn2)C(=S)Nc2cccc(C)c2)cc1OC was read as D3 ag -4, S2 tox inconclusive, TGFb inhibitor -6%, HepG2 viability 5µM*, ATXN2 expr inh -9% and DRD3 antagonist -22.
`O=C(Cc1ccccc1)Nc1cccc(-c2nc3cccnc3s2)c1` gave D3 ag 78*, TGFb inhibitor -6% and HepG2 viability -3%.
For O=[N+]([O-])c1cccc(COc2cccc(CN3CCOCC3)c2)c1 the results were D3 ag -37, S2 tox inactive, TGFb inhibitor -1%, HepG2 viability -18%, ATXN2 expr inh 5% and DRD3 antagonist -65*.
`Cc1cc(Br)cc2c1N(Cc1ccccc1OC(C)C)C(=O)C2=O` gave D3 ag -19 and HepG2 viability 10µM*.
O=C(Nc1cccc(C(=O)OCc2cc(=O)n3nc(C4CC4)sc3n2)c1)c1ccc(F)cc1 was read as D3 ag 8, TGFb inhibitor 9% and HepG2 viability 2%.
`CC(=O)NC(c1cc(Cl)c2cccnc2c1O)C1CC1` (stereo unspecified) gave S2 tox 3.2µM*, TGFb inhibitor 1.6µM*, HepG2 viability -60% and ATXN2 expr inh 8.9µM*.
`CN1CC(=O)NC1=N` gave D3 ag 9, S2 tox inactive and ATXN2 expr inh 0%.
`Cn1c(-c2cccc(Br)c2)cnc1NCc1cccnc1` gave D3 ag -11, S2 tox inactive, TGFb inhibitor -10%, HepG2 viability -27%, ATXN2 expr inh -5% and DRD3 antagonist -60*.
